Laboratory results published in PubChem BioAssay (EPA / NIEHS).
Records with an inconclusive call do not appear. Activity calls are given as the source filed them. The calls were made as follows: active = hit-call score of the fitted dose curve at least 0.9, where 1 is the maximum; inconclusive = response in the unintended direction; inactive = score below 0.9.

The compounds below were run against human RAR-related Orphan Receptor beta (RORb), RORB (gene 6096) (UniProt Q92753) (assay: ATG_RORb_TRANS: Attagene TRANS-FACTORIAL HepG2 Assay for human RAR-related Orphan Receptor beta (RORb) (AID 2283010)).
Description: ATG_TRANS is a cell-based, multiplexed-readout assay that uses HepG2, a human liver cell line, with measurements taken at 24 hours after chemical dosing in a 24-well plate.ATG_RORb_TRANS is one of 30 assay component(s) measured or calculated from the ATG_TRANS assay. It is designed to make measurements of mRNA induction, a form of inducible reporter, as detected with fluorescence intensity signals by Reverse transcription polymerase chain reaction (RT-PCR) and Capillary electrophoresis technology.Data from the assay component ATG_RORb_TRANS was analyzed into 1 assay endpoint. This assay endpoint, ATG_RORb_TRANS, was analyzed in the positive analysis fitting direction relative to DMSO as the negative control and baseline of activity. Using a type of inducible reporter, measures of mRNA for gain-of-signal activity can be used to understand the reporter gene at the transcription factor-level as they relate to the gene RORB. Furthermore, this assay endpoint can be referred to as a primary readout, because this assay has produced multiple assay endpoints where this one serves a reporter gene function. To generalize the intended target to other relatable targets, this assay endpoint is annotated to the nuclear receptor intended target family, where the subfamily is orphan.
Human liver HepG2 cells are transiently transfected with multiple reporter transcription units (MRTUs) in 6-well plates using FuGene 6 reagent (Roche; 3 ml FuGene/1 mg DNA). The MRTU constructs are regulated by a cis-regulating element (promoter). […] A major difference between the CIS and TRANS system is that in CIS activities of endogenous TFs are measured, whereas the TRANS assay evaluates changes in activities of exogenous, chimeric NR-Gal4 proteins. […] At the end of 24 hour incubation, total RNA was isolated using TriZol reagent (Invitrogen). The isolated RNA is then reverse-transcribed using oligo(dT) primer and Mo-MLV reverse transcriptase (Invitrogen) with DNAse I (Ambion) treatment for 30 min. The one-tenth of the produced cDNA was amplified by PCR using Taq DNA polymerase (Invitrogen) and two reporter sequence-specific primers. The PCR products were fluorescently labeled by primer extension with 6-arboxyfluorescein (6-FAM) 5'-labeled reporter sequence-specific primer (2 min at 95 C, 20 s at 68 C and 10 min at 72 C) and these products were digested with 5U of HpaI (New England Biolabs) for 2h at 37 C. The fragments were purified using Qiaquick PCR columns (Qiagen), analyzed on an ABI 3130xL genetic analyzer (Applied Biosystems) with peak positions identified by using a set of X-rhodamine (ROX)-labeled MapMarker1000 molecular weight standards (BioVentures). The raw capillary electrophoresis data was processed using Attagraph software (Attagene).

human RAR-related Orphan Receptor beta (RORb), RORB (gene 6096), sequence (Q92753 whole entry, looked up): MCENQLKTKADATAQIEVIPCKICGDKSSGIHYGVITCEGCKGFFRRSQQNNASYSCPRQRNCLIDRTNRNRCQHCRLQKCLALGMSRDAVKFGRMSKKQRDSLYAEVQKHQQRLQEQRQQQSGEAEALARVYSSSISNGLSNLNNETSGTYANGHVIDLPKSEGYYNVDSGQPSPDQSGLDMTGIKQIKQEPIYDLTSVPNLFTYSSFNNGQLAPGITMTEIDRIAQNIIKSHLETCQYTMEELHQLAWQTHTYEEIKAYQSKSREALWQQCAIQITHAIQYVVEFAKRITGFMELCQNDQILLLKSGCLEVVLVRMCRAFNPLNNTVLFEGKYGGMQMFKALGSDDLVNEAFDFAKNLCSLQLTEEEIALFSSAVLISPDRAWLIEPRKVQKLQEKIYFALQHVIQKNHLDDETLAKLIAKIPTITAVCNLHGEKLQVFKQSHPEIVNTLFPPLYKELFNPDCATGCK

outcome, inactive:
C=CC(C)(CCC=C(C)C)OC=O (stereo not given), CC(C)CCCCCCCOC(=O)c1ccc(C(=O)OCCCCCCCC(C)C)c(C(=O)OCCCCCCCC(C)C)c1, O=Nc1ccc(Nc2ccccc2)cc1, BrC1CCC(Br)C(Br)CCC(Br)C(Br)CCC1Br (stereo not given), OCCN1CCNCC1, CO[Si](C)(OC)c1ccccc1, CNC[C@H](O)c1cccc(O)c1, CCCC(=O)C(C)=O, O=C(Nc1ccccc1)c1cc([N+](=O)[O-])ccc1Cl, NC(=O)Nc1ccc(Cl)cc1, Cc1ccc(C=O)s1, O=[N+]([O-])c1ccc(Nc2ccc(Nc3ccccc3)c(S(=O)(=O)O)c2)c([N+](=O)[O-])c1, Cc1ccc(C=O)cc1, CCCCCCCCCCCCN(CCCCCCCCCCCC)CCCCCCCCCCCC, CCCCCCCCCCCCCCCC(=O)O, O=C(O)c1cccc([N+](=O)[O-])c1, C#C[C@]1(O)CC[C@H]2[C@@H]3CCC4=Cc5oncc5C[C@]4(C)[C@H]3CC[C@@]21C, CC(C)(CO)[N+](=O)[O-], CN(C)CCOCCN(C)C, NC(=O)c1ccccc1Cl, CC1=CCC(O)(C(C)C)CC1 (stereo not given), O=C(O)CCCCC1CCSS1 (stereo not given), COc1cc(C=O)ccc1OC(=O)C(C)C, CCCCCCOC(=O)CCCCC, O=C(O)CN(CCN(CC(=O)O)CC(=O)O)CCN(CC(=O)O)CC(=O)O, COc1nc(C)nc(N)n1, O=C1NC(=O)c2ccccc21, O=C(O)Cc1cccc2ccccc12, O=C1CCCCCCCCCCOCCCCO1, CCCCCCCCCCCCCCCCCC(=O)OCC(CC)CCCC (stereo not given), OCc1cccnc1, c1ccc2sc(SN(C3CCCCC3)C3CCCCC3)nc2c1, COC(=O)c1ccc(C)cc1, Cc1cccc(C)c1[N+](=O)[O-], CC(=O)[O][Al][O]C(C)=O, CCCC[n+]1ccccc1, CC(C)c1ccc(C(C)C)cc1, C=CC(=O)OCCOCCOCC, CCc1ccc(C=O)cc1, CC(=O)OCCC(C)CC(C)(C)C (stereo not given)
